An excerpt weighted towards active compounds, which were near 1.8% of everything screened.
APP 5UTR inh: APP translation inhibition; SH-SY5Y APP 5'UTR-luciferase reporter, luminescence; inhibition, % at 2 µM; actives 0.82% (n = 190,000); AID 1285;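 active means inhibition above a set limit, derived from the sample mean plus 3 SD, cut at about 45% in these data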
IEC-6 tox-1: kills IEC-6 intestinal cells in KLF5 counter-screen. IEC-6 cytotoxicity, luminescence viability. AID 1825. actives 0.78% (n = 290,000). inhibition, % at 5 µM;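 further: 0% = plate median of test compound wells and 100% = cytotoxic reference compound wells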
Ba/F3 V617F tox: lowers viability of Ba/F3 cells expressing EpoR and JAK2V617F. ATP luminescence. AID 1446. actives 1.1% (n = 220,000). inhibition, % at 5.6 µM;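 active means inhibition above the campaign mean plus 3 SD over all tested compounds, cut at about 24% in these data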;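 further: cytokine-independent growth of Ba/F3 cells driven by EpoR plus mutant JAK2; 0% = DMSO-treated cells and 100% = JAK inhibitor I control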
KLF5 inh: suppresses KLF5 promoter-driven expression; DLD-1 KLF5 promoter-luciferase reporter, luminescence; inhibition, % at 5 µM; actives 0.23% (n = 290,000); AID 1700;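 active means inhibition above a per-plate limit of that plate's mean compound inhibition plus 3 SD, cut at about 60% in these data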;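 further: 0% = DMSO wells and 100% = LY294002 at 200 µM; higher means less KLF5 promoter-driven luciferase light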
BaF3 parental: counter-screen for JAK2V617F inhibitors: parental Ba/F3 viability inhibitors | CellTiter-Glo ATP luminescence | inhibition, % at 5.6 µM | actives 1.1% (n = 220,000) | AID 1486;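 active means inhibition above a per-campaign cutoff, the mean inhibition of all tested compounds plus 3 SD, cut at about 27% in these data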;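 further: 0% = DMSO wells and 100% = JAK Inhibitor I control wells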
KLF5 inh confirm: confirmation of KLF5 inhibitors; inhibition, % at 4 µM; actives 79% (n = 610); shares compounds with KLF5 inh; DLD-1 KLF5 promoter firefly luciferase reporter, luminescence;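 active means inhibition above a set limit taken from the earlier primary screen, cut at about 63% in these data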;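 further: 0% = DMSO wells and 100% = LY294002 at 200 µM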
IEC-6 tox-2: rat IEC-6 cytotoxicity, KLF5 inhibitor counter-screen; shares compounds with KLF5 inh; actives 56% (n = 610); AID 1905; inhibition, % at 4 µM; IEC-6 rat intestinal cells, viability luminescence; in the data active means inhibition above about 23%;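 further: cells exposed to compounds for 48 hours before viability read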
IEC-6 tox confirm: IEC-6 cytotoxicity, confirmation assay; shares compounds with IEC-6 tox-1; IEC-6 rat intestinal epithelial viability, luminescence; inhibition, % at 5 µM; actives 63% (n = 1,900);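 further: 0% = vehicle and 100% = reference cytotoxic drug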
An asterisk follows results filed as active; / = no result shown. Unless noted, no stated cut-off is given here; in the data, active means inhibition above about 22%; inactive means the rest.

SMILES | APP 5UTR inh | IEC-6 tox-1 | Ba/F3 V617F tox | KLF5 inh | BaF3 parental | KLF5 inh confirm | IEC-6 tox-2 | IEC-6 tox confirm
COc1cc(-c2noc(C)c2/C=C/c2ccc(N)cc2)cc(OC)c1OC | / | 95.6* | / | 65.7* | / | 91.4* | 73.4* | 75.7*
N#Cc1cnn2ccc(-c3ccc4c(c3)CCC4)nc12 | -23.4 | 7.3 | 4.1 | -26.8 | 6.5 | / | / | /
Cc1ccc(/C=N/NC(=O)c2c(-c3ccccc3)noc2C)c(O)c1 | / | 25.9* | / | 66.5* | / | 63.1* | 23.1* | 18.5
COc1ccc(/C=N/NC(=O)c2[nH]c3ccc(Br)cc3c2-c2ccccc2)cc1 | 96.7* | 73.3* | 96.0* | 81.7* | 92.6* | 89.9* | 86.0* | 83.0*
CCCC1=Nc2cc(C(=O)NCCCOC(C)C)ccc2Sc2ccccc21 | 1.6 | 5.2 | 6.5 | 62.2* | 11.2 | 15.6 | 19.4 | /
O=C(N/N=C/c1coc2ccccc2c1=O)c1cn(-c2ccccc2)nc1-c1ccc(F)cc1 | -5.6 | -4.4 | -3.5 | -18.4 | 3.7 | / | / | /
CCCN1C=CC(=C2C(=O)c3ccccc3C2=O)C=C1 | 81.0* | 17.7 | 18.3 | 107.2* | 21.4 | 106.2* | 24.2* | /
CCCCC(=O)NC(c1ccc(Cl)cc1)c1ccc2cccnc2c1O (stereo not drawn) | / | 57.3* | / | 83.9* | / | 88.5* | 65.6* | 68.5*
CCOc1ccc(OCCC(=O)OCC(=O)NCc2ccccc2)cc1 | / | -0.8 | / | -25.0 | / | / | / | /
COc1ccc(-n2nnnc2-c2cccc(OC)c2)cc1 | 91.3* | 84.5* | 77.8* | 76.6* | 71.4* | 85.9* | 58.4* | 58.9*
CCn1cc(C(C)NC(=O)Nc2ccccc2C(=O)OC)c(C)n1 (stereo not drawn) | -2.6 | -9.8 | 1.2 | -5.1 | 4.8 | / | / | /
CNc1cc(C)nc(-n2nc(C)cc2C)n1 | 26.6 | -3.4 | -2.0 | 7.3 | 2.2 | / | / | /
COc1ccccc1C(NC(C)=O)c1cc(Cl)c2cccnc2c1O (stereo not drawn) | / | 61.0* | / | 73.0* | / | 71.0* | 81.1* | 42.8*
COc1ccc2nc(C)cc(N/N=C/c3cccc(OC)c3O)c2c1 | / | -4.0 | / | 2.6 | / | / | / | /
O=C(N/N=C/c1cccc(Oc2ccccc2)c1)c1ccccc1F | / | 28.5* | / | 64.0* | / | 66.1* | 1.7 | 21.0
COc1ccc(-n2nc(C(=O)NCC(=O)NCc3cccc(F)c3)c3ccccc3c2=O)cc1Cl | / | 10.2 | / | -9.8 | / | / | / | /
CCCCS(=O)(=O)Nc1ccc(C)cn1 | 15.7 | -0.3 | -0.4 | 6.2 | 3.1 | / | / | /
CCOc1ccc(N2CC(C(=O)Nc3ccccc3N3CCOCC3)CC2=O)cc1 (stereo not drawn) | 6.6 | -1.9 | -1.8 | -2.7 | 5.3 | / | / | /
CCCC(=O)NC(c1ccc(Cl)cc1)c1ccc2cccnc2c1O (stereo not drawn) | / | 40.5* | / | 78.1* | / | 82.2* | 77.4* | 66.9*
COc1ccc(OC)c(Nc2nc(=O)c3cccnc3s2)c1 | 1.9 | -0.5 | 1.0 | 75.3* | 2.9 | 65.3* | -2.6 | /
COC(=O)c1cc(C(=O)N2CCN(c3cccc(Cl)c3)CC2)cc([N+](=O)[O-])c1 | 92.3* | 79.4* | 72.7* | 69.6* | 71.5* | 75.9* | 55.8* | 53.0*
C=CCn1c(CSc2ccccc2[N+](=O)[O-])n[nH]c1=S | / | 6.0 | / | -22.8 | / | / | / | /
CC(C)C(=O)NC(c1ccco1)c1ccc2cccnc2c1O (stereo not drawn) | 84.2* | 13.4 | 50.9* | 66.8* | 59.5* | 95.8* | 39.9* | /
CCCCC(=O)NC(c1ccc(N(C)C)cc1)c1ccc2cccnc2c1O (stereo not drawn) | / | 62.2* | / | 84.5* | / | 88.5* | 64.4* | 85.9*
COC(=O)c1cc(-c2c(-c3cc(OC)c(OC)c(OC)c3)noc2C)cc([N+](=O)[O-])c1 | / | 0.5 | / | -24.0 | / | / | / | /
SMILES | APP 5UTR inh | IEC-6 tox-1 | Ba/F3 V617F tox | KLF5 inh | BaF3 parental | KLF5 inh confirm | IEC-6 tox-2 | IEC-6 tox confirm
COc1cc(-c2noc(C)c2C#Cc2ccccn2)cc(OC)c1OC | / | 81.9* | / | 62.3* | / | 70.9* | 60.7* | 61.6*
COc1ccc(OC)c(N/C(C)=C/C(=O)c2ccccc2)c1 | -77.1 | -15.7 | -2.2 | -32.4 | -1.1 | / | / | /
CCN(CC)C(=O)CSc1nnc(CNc2ccc(F)cc2)n1-c1ccccc1 | 7.5 | 2.6 | -0.7 | -26.9 | 3.2 | / | / | /
CCC(Cc1ccccc1)NC(=O)CCNS(=O)(=O)c1cc(Br)cnc1N (stereo not drawn) | / | -3.1 | / | -28.9 | / | / | / | /
CC(=O)NC(c1ccc2ccccc2c1)c1ccc2cccnc2c1O (stereo not drawn) | / | 98.7* | / | 77.2* | / | 86.9* | 79.3* | 82.2*
CCCCC(=O)NC(c1ccccc1OC)c1ccc2cccnc2c1O (stereo not drawn) | / | 24.0* | 47.0* | 75.7* | 38.1* | 93.5* | 48.1* | 57.5*
COc1cc(-c2c(-c3cc(OC)c(OC)c(OC)c3)noc2C)ccc1F | / | 98.1* | / | 79.0* | / | 88.5* | 73.8* | 70.6*
CCCOC(=O)c1ccc(NC(=O)COC)cc1 | -3.4 | 2.6 | 0.4 | -56.0 | 3.6 | / | / | /
CCCC(=O)NC(c1ccc(C)cc1)c1ccc2cccnc2c1O (stereo not drawn) | / | 55.4* | / | 99.2* | / | 87.1* | 75.3* | 82.8*
Nc1nc(N2CCN(c3ccccn3)CC2)nc2ccccc12 | / | -1.1 | / | -105.8 | / | / | / | /
COc1ccc(-n2ncc3c(N(C)C4CCCCC4)ncnc32)cc1 | / | 5.0 | / | 73.6* | / | 64.3* | 1.2 | /
Cc1cc(S(=O)(=O)N2CCOCC2)ccc1OCC(=O)NCCN1CCOCC1 | / | -1.8 | / | 14.3 | / | / | / | /
CCOc1ccc(CCNC(=O)COC(=O)CSc2ccccc2C)cc1OCC | / | -2.5 | / | -25.4 | / | / | / | /
O=C1N=C(N2CCOCC2)S/C1=C/c1ccc(-c2ccc(F)cc2)o1 | 25.3 | 4.5 | 1.8 | 19.1 | 4.4 | / | / | /
COc1ccc(OC)c(N/C=C/C(=O)c2ccccc2)c1 | / | 3.6 | / | 70.1* | / | 76.4* | 1.6 | /
O=c1ccc2ccc(OCCOc3cccc(Cl)c3)cc2o1 | / | 2.1 | / | -32.6 | / | / | / | /
CCOC(=O)CN1C(=O)/C(=C/c2ccccc2Br)Oc2ccccc21 | / | 4.9 | / | -3.5 | / | / | / | /
CCOc1ccccc1C(=O)N1CCN(c2cccc(Cl)c2)CC1 | 94.5* | 91.8* | 89.3* | 84.6* | 85.1* | 109.0* | 74.7* | 66.5*
Oc1c(C(Nc2nccs2)c2ccc(C(F)(F)F)cc2)ccc2cccnc12 (stereo not drawn) | 65.8* | 43.8* | 59.6* | 62.0* | 53.5* | 83.7* | 57.4* | 62.0*
CCOc1ccc(Nc2cc(C)nc(-n3nc(C)cc3C)n2)cc1 | 95.9* | 84.5* | 77.3* | 81.5* | 81.2* | 81.1* | 55.8* | 52.1*
Oc1ccc(CN2CCc3ccccc3C2)c2cccnc12 | 86.8* | 5.6 | 75.3* | 70.8* | 76.7* | 62.7* | 19.4 | /
Cc1cc(NCc2ccccn2)n2nc(C)c(-c3ccccc3)c2n1 | / | 81.1* | 9.3 | 66.7* | 9.1 | 55.0 | 8.9 | 18.4

Assay outcomes deposited in PubChem BioAssay by several laboratories.
